From PubChem BioAssay AID1159580 (chemical genetic matrix, 2015)
The whole screen tested about 5,500 compounds, of which about 2,000 (36%) were called active. Not shown: some 18% with an inconclusive outcome. No stated cut-off is given here; in the data, active means normalized growth mostly below about 0.91 (no sharp cut-off); inconclusive means no clear call, values can overlap the other calls; inactive means mostly above about 0.92. The list shows a part of the results.

Assay: chemical genetic growth profiling, strain panel (AID 1159580);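 further: tested at 20 µM; growth read once vehicle control cultures reached saturation at 30 °C; 1 = growth at the plate median or of vehicle wells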
Conditions: growth OD

Measured: normalized growth

COc1cc2cc3c4cc(OC)c(OC)cc4cc[n+]3c(C)c2cc1OC
inactive: S. cerevisiae deletion strains, locus YJR043C, strain POL32, stronger effect = lower value 0.98 | S. cerevisiae deletion strains, locus YJR066W, strain TOR1, stronger effect = lower value 0.964 | S. cerevisiae deletion strains, locus YKL009W, strain mrt4, stronger effect = lower value 0.997 | S. cerevisiae deletion strains, locus YKL068W, stronger effect = lower value 1.01 | S. cerevisiae deletion strains, locus YKL085W, strain MDH1 (second series), stronger effect = lower value 1.03 | S. cerevisiae deletion strains, locus YKL085W, strain MDH1, stronger effect = lower value 1.03 | S. cerevisiae deletion strains, locus YKL160W, strain elf1, stronger effect = lower value 0.988 | S. cerevisiae deletion strains, locus YKL190W, strain CNB1, stronger effect = lower value 1.01 | S. cerevisiae deletion strains, locus YKR001C, strain vps1, stronger effect = lower value 1.05 | S. cerevisiae deletion strains, locus YKR026C, strain gcn3, stronger effect = lower value 1.02 | S. cerevisiae deletion strains, locus YKR091W, strain srl3, stronger effect = lower value 1 | S. cerevisiae deletion strains, locus YLL001W, strain dnm1, stronger effect = lower value 1.01 | S. cerevisiae deletion strains, locus YLL026W, stronger effect = lower value 1.02 | S. cerevisiae deletion strains, locus YLL041C, strain sdh2, stronger effect = lower value 1.02 | S. cerevisiae deletion strains, locus YLR027C, strain aat2, stronger effect = lower value 1.03 | S. cerevisiae deletion strains, locus YLR039C, strain RIC1, stronger effect = lower value 1.11 | S. cerevisiae deletion strains, locus YLR058C, strain SHM2, stronger effect = lower value 0.998 | S. cerevisiae deletion strains, locus YLR102C, strain apc9, stronger effect = lower value 1.01 | S. cerevisiae deletion strains, locus YLR113W, strain HOG1, stronger effect = lower value 0.992 | S. cerevisiae deletion strains, locus YLR221C, strain rsa3, stronger effect = lower value 1.02 | S. cerevisiae deletion strains, locus YLR258W, strain gsy2, stronger effect = lower value 0.982 | S. cerevisiae deletion strains, locus YLR262C, strain YPT6 (second series), stronger effect = lower value 1.03 | S. cerevisiae deletion strains, locus YLR262C, strain YPT6, stronger effect = lower value 1.14 | S. cerevisiae deletion strains, locus YLR268W, strain sec22, stronger effect = lower value 1.02 | S. cerevisiae deletion strains, locus YLR320W, strain mms22, stronger effect = lower value 1 | S. cerevisiae deletion strains, locus YLR330W, strain CHS5, stronger effect = lower value 1.01 | S. cerevisiae deletion strains, locus YLR342W, strain FKS1 (second series), stronger effect = lower value 0.98 | S. cerevisiae deletion strains, locus YLR342W, strain FKS1, stronger effect = lower value 1.02 | S. cerevisiae deletion strains, locus YLR357W, strain rsc2, stronger effect = lower value 1.01 | S. cerevisiae deletion strains, locus YLR370C, strain arc18, stronger effect = lower value 1.02 | S. cerevisiae deletion strains, locus YLR371W, strain rom2, stronger effect = lower value 1.02 | S. cerevisiae deletion strains, locus YLR384C, strain iki3, stronger effect = lower value 1.01 | S. cerevisiae deletion strains, locus YLR418C, strain cdc73, stronger effect = lower value 0.966 | S. cerevisiae deletion strains, locus YML016C, strain PPZ1, stronger effect = lower value 1.02 | S. cerevisiae deletion strains, locus YML032C, strain rad52, stronger effect = lower value 0.925 | S. cerevisiae deletion strains, locus YML120C, strain ndi1, stronger effect = lower value 1 | S. cerevisiae deletion strains, locus YML124C, strain tub3, stronger effect = lower value 1.01 | S. cerevisiae deletion strains, locus YMR058W, strain fet3, stronger effect = lower value 1.02 | S. cerevisiae deletion strains, locus YMR078C, strain ctf18, stronger effect = lower value 1.02 | S. cerevisiae deletion strains, locus YMR125W, strain sto1, stronger effect = lower value 0.999 | S. cerevisiae deletion strains, locus YMR129W, stronger effect = lower value 1.01 | S. cerevisiae deletion strains, locus YMR205C, strain PFK2, stronger effect = lower value 0.979 | S. cerevisiae deletion strains, locus YMR223W, strain ubp8, stronger effect = lower value 0.982 | S. cerevisiae deletion strains, locus YMR231W, strain pep5, stronger effect = lower value 0.949 | S. cerevisiae deletion strains, locus YMR307W, strain GAS1, stronger effect = lower value 1.02 | S. cerevisiae deletion strains, locus YNL067W, strain RPL9B, stronger effect = lower value 1.01 | S. cerevisiae deletion strains, locus YNL071W, strain lat1, stronger effect = lower value 1 | S. cerevisiae deletion strains, locus YNL183C, strain NPR1, stronger effect = lower value 0.938 | S. cerevisiae deletion strains, locus YNL209W, strain ssb2, stronger effect = lower value 1 | S. cerevisiae deletion strains, locus YNL233W, strain BNI4, stronger effect = lower value 0.995 | S. cerevisiae deletion strains, locus YNL248C, strain rpa49, stronger effect = lower value 1.01 | S. cerevisiae deletion strains, locus YNL250W, strain rad50, stronger effect = lower value 1 | S. cerevisiae deletion strains, locus YNL271C, strain bni1, stronger effect = lower value 1.02 | S. cerevisiae deletion strains, locus YNL298W, strain CLA4, stronger effect = lower value 1.01 | S. cerevisiae deletion strains, locus YNL307C, strain MCK1, stronger effect = lower value 1.01 | S. cerevisiae deletion strains, locus YNL322C, strain KRE1 (second series), stronger effect = lower value 1 | S. cerevisiae deletion strains, locus YNR049C, strain mso1, stronger effect = lower value 1.04 | S. cerevisiae deletion strains, locus YNR052C, strain pop2, stronger effect = lower value 0.978 | S. cerevisiae deletion strains, locus YOL006C, strain TOP1, stronger effect = lower value 1.04 | S. cerevisiae deletion strains, locus YOL012C, strain htz1 1.07 | S. cerevisiae deletion strains, locus YOL147C, strain pex11, stronger effect = lower value 1.03 | S. cerevisiae deletion strains, locus YOR001W, strain rrp6, stronger effect = lower value 1.03 | S. cerevisiae deletion strains, locus YOR061W, strain CKA2, stronger effect = lower value 1.01 | S. cerevisiae deletion strains, locus YOR069W, strain VPS5, stronger effect = lower value 1.01 | S. cerevisiae deletion strains, locus YOR070C, strain gyp1, stronger effect = lower value 1.02 | S. cerevisiae deletion strains, locus YOR080W, strain dia2, stronger effect = lower value 1.01 | S. cerevisiae deletion strains, locus YOR083W, strain WHI5, stronger effect = lower value 0.985 | S. cerevisiae deletion strains, locus YOR106W, strain vam3, stronger effect = lower value 0.981 | S. cerevisiae deletion strains, locus YOR136W, strain idh2, stronger effect = lower value 1.02 | S. cerevisiae deletion strains, locus YOR144C, strain elg1, stronger effect = lower value 1.01 | S. cerevisiae deletion strains, locus YOR184W, strain ser1, stronger effect = lower value 0.993 | S. cerevisiae deletion strains, locus YOR231W, strain MKK1, stronger effect = lower value 0.983 | S. cerevisiae deletion strains, locus YOR265W, strain rbl2, stronger effect = lower value 1.01 | S. cerevisiae deletion strains, locus YOR270C, strain vph1, stronger effect = lower value 1.08 | S. cerevisiae deletion strains, locus YOR290C, strain snf2, stronger effect = lower value 0.982 | S. cerevisiae deletion strains, locus YOR316C, strain cot1, stronger effect = lower value 1.02 | S. cerevisiae deletion strains, locus YPL051W, strain arl3, stronger effect = lower value 1.02 | S. cerevisiae deletion strains, locus YPL055C, strain LGE1, stronger effect = lower value 0.999 | S. cerevisiae deletion strains, locus YPL078C, strain atp4, stronger effect = lower value 1 | S. cerevisiae deletion strains, locus YPL106C, strain sse1, stronger effect = lower value 0.983 | S. cerevisiae deletion strains, locus YPL240C, strain hsp82, stronger effect = lower value 1 | S. cerevisiae deletion strains, locus YPL256C, strain CLN2, stronger effect = lower value 0.968 | S. cerevisiae deletion strains, locus YPR119W, strain clb2, stronger effect = lower value 1.01 | S. cerevisiae deletion strains, locus YPR141C, strain kar3, stronger effect = lower value 1.01 | S. cerevisiae deletion strains, locus YPR163C, strain tif3, stronger effect = lower value 1.01 | S. cerevisiae deletion strains, locus YPR167C, strain met16, stronger effect = lower value 0.997 | S. cerevisiae deletion strains, strain wtn01, stronger effect = lower value 1.02 | S. cerevisiae strains, strain wild type, stronger effect = lower value 1
